In PubChem BioAssay (EPA / NIEHS):
Results filed as inconclusive are left out. Activity calls are given as the source filed them. How the source made its calls: active means hit-call score of the fitted dose curve at least 0.9, where 1 is the maximum; inconclusive means response in the unintended direction; inactive means score below 0.9.

How the values were obtained:
[1] = molecular target: human Janus Kinase 2 (Jak2), JAK2 (gene 3717) (UniProt O60674); experiment: NVS_ENZ_hJak2: NovaScreen (NVS) Enzymatic Assay for human Janus Kinase 2 (Jak2) (AID 2283169)
Outline: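 Cell-free recombinant human JAK2 enzyme activity assay, fluorescence/electrophoretic mobility shift read 1 h after dosing. Screened in duplicate at 25 uM, then concentration-response up to 50 uM; activity as signal loss relative to DMSO.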

[2] = molecular target: human Phosphodiesterase 4A1 (PDE4A1), PDE4A (gene 5141) (UniProt P27815); experiment: NVS_ENZ_hPDE4A1: NovaScreen (NVS) Enzymatic Assay for human Phosphodiesterase 4A1 (PDE4A1) (AID 2283191)
Outline: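 Cell-free recombinant human PDE4A1 with fluorescent substrate; product separated by electrophoretic mobility shift, 1 h. Screened at 25 uM, then up to 50 uM in concentration-response; loss of signal fitted against DMSO.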

[3] = molecular target: human Phosphodiesterase 5 (PDE5), PDE5A (gene 8654) (UniProt O76074); experiment: NVS_ENZ_hPDE5: NovaScreen (NVS) Enzymatic Assay for human Phosphodiesterase 5 (PDE5) (AID 2283194)
Outline: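 Recombinant human PDE5 with specific substrate, read 1 h after dosing by fluorescence with electrophoretic mobility-shift separation of substrate and product. Initial single-concentration duplicate screen at 25 uM, actives followed in concentration series; loss of activity versus DMSO.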

[4] = molecular target: human Phosphodiesterase 10 (PDE10), PDE10A (gene 10846) (UniProt Q9Y233); experiment: NVS_ENZ_hPDE10: NovaScreen (NVS) Enzymatic Assay for human Phosphodiesterase 10 (PDE10) (AID 2283195)
Outline: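 Fluorescence/mobility-shift readout of PDE10A enzyme activity, taken 1 h post-dosing. Primary screen in duplicate at 25 uM; actives (e.g. ≥30% inhibition) retested as singleton concentration-response, top concentration 50 uM.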

[5] = molecular target: human Insulin Receptor (InsR), INSR (gene 3643) (UniProt P06213); experiment: NVS_ENZ_hInsR: NovaScreen (NVS) Enzymatic Assay for human Insulin Receptor (InsR) (AID 2283168)
Outline: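 Fluorescent substrate phosphorylation by recombinant kinase, product resolved by electrophoretic mobility shift, read 1 h after dosing. Screened in duplicate at 25 uM; hits (e.g., 30% inhibition) run in concentration-response to 50 uM; DMSO as baseline.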

[6] = molecular target: Collagenase 3 (Homo sapiens) (UniProt P45452); experiment: NVS_ENZ_hMMP13: NovaScreen (NVS) Enzymatic Assay for human Matrix Metalloproteinase-13 (MMP13) (AID 2283182)
Outline: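 Recombinant MMP13 cleaving fluorescent substrate, cell-free, measured 1 h after dosing. Primary duplicate screen at 25 uM; actives tested in concentration-response up to 50 uM; loss of signal relative to DMSO.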

[7] = molecular target: human Matrix Metalloproteinase-9 (MMP9), MMP9 (gene 4318) (UniProt P14780); experiment: NVS_ENZ_hMMP9: NovaScreen (NVS) Enzymatic Assay for human Matrix Metalloproteinase-9 (MMP9) (AID 2283190);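 further: cell-free recombinant MMP9 protease activity read by fluorescent substrate signal; active means inhibition seen as loss of fluorescence signal versus DMSO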
Outline: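 Cell-free fluorescence-intensity enzyme activity assay using extracted protein, read 1 h after dosing. Loss of signal versus DMSO baseline indicates inhibition; primary screen in duplicate at 25 uM, actives followed up in concentration series.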

[8] = molecular target: human Phosphoinositide 3-kinase alpha (PI3Ka), PIK3CA (gene 5290) (UniProt P42336); experiment: NVS_ENZ_hPI3Ka: NovaScreen (NVS) Enzymatic Assay for human Phosphoinositide 3-kinase alpha (PI3Ka) (AID 2283196)
Outline: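 Enzyme activity as fluorescence after mobility-shift separation of substrate and product, 1 h reaction, recombinant human PI3Kα; concentration-response to 50 uM max for chemicals passing a 25 uM duplicate screen.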

[9] = molecular target: human Mitogen-Activated Protein Kinase 1 (MAPK 1), MAPK1 (gene 5594) (UniProt P28482); experiment: NVS_ENZ_hMAPK1: NovaScreen (NVS) Enzymatic Assay for human Mitogen-Activated Protein Kinase 1 (MAPK 1) (AID 2283175)
Outline: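 Cell-free recombinant human MAPK1 enzymatic assay, fluorescence/electrophoretic mobility shift read at 1 h; loss of signal vs DMSO. Primary screen in duplicate at 25 uM; actives (e.g. ≥30% inhibition) run as concentration-response up to 50 uM.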

[10] = molecular target: Mitogen-activated protein kinase 3 (Homo sapiens) (UniProt P27361); experiment: NVS_ENZ_hMAPK3: NovaScreen (NVS) Enzymatic Assay for human Mitogen-Activated Protein Kinase 3 (MAPK 3) (AID 2283177)
Outline: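 Cell-free enzymatic assay with recombinant protein and specific substrate; fluorescence and electrophoretic mobility shift read-out 1 h after dosing. Primary screen duplicate at 25 uM; actives then run in concentration-response up to 50 uM, loss of signal versus DMSO.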

[11] = molecular target: human MAP Kinase-Activated Protein Kinase 2 (MAPKAPK2), MAPKAPK2 (gene 9261) (UniProt P49137); experiment: NVS_ENZ_hMAPKAPK2: NovaScreen (NVS) Enzymatic Assay for human MAP Kinase-Activated Protein Kinase 2 (MAPKAPK2) (AID 2283178)
Outline: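 Cell-free recombinant human MAPKAPK2 activity measured by fluorescence with electrophoretic mobility shift separation of substrate and product, 1 hr after dosing. Loss of signal versus DMSO; primary screen at 25 uM, concentration-response up to 50 uM.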

[12] = molecular target: human Mitogen- and Stress-activated Protein Kinase-1 (Msk1), RPS6KA5 (gene 9252) (UniProt O75582); experiment: NVS_ENZ_hMsk1: NovaScreen (NVS) Enzymatic Assay for human Mitogen- and Stress-activated Protein Kinase-1 (Msk1) (AID 2283187)
Outline: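 Recombinant kinase with fluorescent substrate; product separated by electrophoretic mobility shift, read 1 h after dosing. Screened in duplicate at 25 uM; hits (e.g. ≥30% inhibition) tested in concentration–response up to 50 uM. DMSO baseline.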

[13] = molecular target: cAMP-dependent protein kinase catalytic subunit alpha (Homo sapiens) (UniProt P17612); experiment: NVS_ENZ_hPKA: NovaScreen (NVS) Enzymatic Assay for human Protein Kinase A (PKA) (AID 2283192)
Outline: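 Recombinant human PKA with specific fluorescent substrate, product separated by electrophoretic mobility shift, read 1 h after dosing. Primary screen at 25 uM in duplicate; actives then run in concentration-response up to 50 uM, activity relative to DMSO.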

[14] = molecular target: human NIMA (Never In Mitosis Gene A)-Related Kinase 2 (NEK2), NEK2 (gene 4751) (UniProt P51955); experiment: NVS_ENZ_hNEK2: NovaScreen (NVS) Enzymatic Assay for human NIMA (Never In Mitosis Gene A)-Related Kinase 2 (NEK2) (AID 2283188)
Outline: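 Cell-free NEK2 enzyme activity after 1 h exposure, read by fluorescence with electrophoretic mobility shift separating substrate and product. Primary screen in duplicate at 25 uM; actives then run as concentration series. Loss of signal versus DMSO scored.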

[15] = molecular target: human Matrix Metalloproteinase-1 (MMP1), MMP1 (gene 4312) (UniProt P03956); experiment: NVS_ENZ_hMMP1: NovaScreen (NVS) Enzymatic Assay for human Matrix Metalloproteinase-1 (MMP1) (AID 2283181)
Outline: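 Human MMP1 enzyme activity measured by fluorescence 1 h after dosing, cell-free, with a specific substrate. Screened in duplicate at 25 uM; hits (e.g. 30% inhibition) run in concentration-response up to 50 uM; loss of signal versus DMSO.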

[16] = molecular target: human MET Proto-Oncogene, Receptor Tyrosine Kinase (MET), MET (gene 4233) (UniProt P08581); experiment: NVS_ENZ_hMet: NovaScreen (NVS) Enzymatic Assay for human MET Proto-Oncogene, Receptor Tyrosine Kinase (MET) (AID 2283180)
Outline: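 Cell-free MET kinase assay using recombinant protein and fluorescent substrate, with mobility-shift separation; read 1 h after dosing. Primary duplicate at 25 uM; actives in singleton concentration-response to 50 uM maximum. Signal loss versus DMSO.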

Chain of human Phosphodiesterase 4A1 (PDE4A1), PDE4A (gene 5141) (P27815 whole entry, looked up): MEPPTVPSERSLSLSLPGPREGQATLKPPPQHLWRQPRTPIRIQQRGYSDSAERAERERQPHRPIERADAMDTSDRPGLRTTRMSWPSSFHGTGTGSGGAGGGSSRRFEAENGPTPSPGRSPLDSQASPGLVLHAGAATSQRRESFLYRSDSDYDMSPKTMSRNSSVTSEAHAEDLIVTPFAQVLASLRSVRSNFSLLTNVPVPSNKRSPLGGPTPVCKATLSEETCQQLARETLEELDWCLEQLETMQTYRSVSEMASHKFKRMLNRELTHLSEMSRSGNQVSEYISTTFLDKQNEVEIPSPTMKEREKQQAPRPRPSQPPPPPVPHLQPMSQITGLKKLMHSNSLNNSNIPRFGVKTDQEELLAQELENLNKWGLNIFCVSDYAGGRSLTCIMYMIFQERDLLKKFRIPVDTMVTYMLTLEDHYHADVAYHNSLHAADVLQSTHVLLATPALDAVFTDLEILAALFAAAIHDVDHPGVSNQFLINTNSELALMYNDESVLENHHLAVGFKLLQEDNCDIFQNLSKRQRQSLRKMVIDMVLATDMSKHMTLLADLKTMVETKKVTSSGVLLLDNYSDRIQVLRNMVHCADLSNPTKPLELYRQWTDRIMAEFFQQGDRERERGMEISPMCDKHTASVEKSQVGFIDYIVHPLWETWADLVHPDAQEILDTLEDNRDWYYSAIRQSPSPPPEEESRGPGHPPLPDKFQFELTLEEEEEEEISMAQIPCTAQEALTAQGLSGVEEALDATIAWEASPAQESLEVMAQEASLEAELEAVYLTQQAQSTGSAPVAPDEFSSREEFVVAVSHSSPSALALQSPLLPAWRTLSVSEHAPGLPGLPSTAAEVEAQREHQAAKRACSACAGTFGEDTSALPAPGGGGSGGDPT
Chain of human Phosphoinositide 3-kinase alpha (PI3Ka), PIK3CA (gene 5290) (P42336 whole entry, looked up): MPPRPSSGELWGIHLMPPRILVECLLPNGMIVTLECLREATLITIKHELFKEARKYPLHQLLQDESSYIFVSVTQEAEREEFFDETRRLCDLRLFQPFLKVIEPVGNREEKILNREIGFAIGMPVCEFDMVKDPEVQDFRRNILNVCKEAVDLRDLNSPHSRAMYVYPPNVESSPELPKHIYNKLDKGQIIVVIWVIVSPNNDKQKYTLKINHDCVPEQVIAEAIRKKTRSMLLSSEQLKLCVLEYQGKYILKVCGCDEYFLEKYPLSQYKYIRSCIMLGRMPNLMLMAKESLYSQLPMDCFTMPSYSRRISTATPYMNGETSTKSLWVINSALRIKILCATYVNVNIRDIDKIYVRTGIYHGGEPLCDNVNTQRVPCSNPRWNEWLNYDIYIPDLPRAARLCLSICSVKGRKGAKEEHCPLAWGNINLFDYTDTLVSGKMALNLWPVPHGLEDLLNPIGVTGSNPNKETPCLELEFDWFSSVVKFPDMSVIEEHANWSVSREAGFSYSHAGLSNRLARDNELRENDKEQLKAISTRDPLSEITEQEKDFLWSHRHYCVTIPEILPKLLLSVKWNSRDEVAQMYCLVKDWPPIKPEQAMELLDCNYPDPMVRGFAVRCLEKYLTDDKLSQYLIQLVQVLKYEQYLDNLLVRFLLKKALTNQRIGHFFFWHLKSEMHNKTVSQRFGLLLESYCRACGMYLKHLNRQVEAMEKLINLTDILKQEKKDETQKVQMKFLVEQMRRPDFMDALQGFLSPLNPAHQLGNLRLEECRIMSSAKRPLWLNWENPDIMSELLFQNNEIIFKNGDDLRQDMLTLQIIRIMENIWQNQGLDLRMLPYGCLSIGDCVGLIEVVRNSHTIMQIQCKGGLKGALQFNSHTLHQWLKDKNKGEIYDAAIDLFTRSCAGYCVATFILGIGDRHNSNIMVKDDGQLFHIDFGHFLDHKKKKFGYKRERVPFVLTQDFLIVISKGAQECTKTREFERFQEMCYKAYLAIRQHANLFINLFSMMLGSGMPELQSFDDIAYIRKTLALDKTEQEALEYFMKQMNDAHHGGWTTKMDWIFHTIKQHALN
Chain of human Matrix Metalloproteinase-9 (MMP9), MMP9 (gene 4318) (P14780 whole entry, looked up): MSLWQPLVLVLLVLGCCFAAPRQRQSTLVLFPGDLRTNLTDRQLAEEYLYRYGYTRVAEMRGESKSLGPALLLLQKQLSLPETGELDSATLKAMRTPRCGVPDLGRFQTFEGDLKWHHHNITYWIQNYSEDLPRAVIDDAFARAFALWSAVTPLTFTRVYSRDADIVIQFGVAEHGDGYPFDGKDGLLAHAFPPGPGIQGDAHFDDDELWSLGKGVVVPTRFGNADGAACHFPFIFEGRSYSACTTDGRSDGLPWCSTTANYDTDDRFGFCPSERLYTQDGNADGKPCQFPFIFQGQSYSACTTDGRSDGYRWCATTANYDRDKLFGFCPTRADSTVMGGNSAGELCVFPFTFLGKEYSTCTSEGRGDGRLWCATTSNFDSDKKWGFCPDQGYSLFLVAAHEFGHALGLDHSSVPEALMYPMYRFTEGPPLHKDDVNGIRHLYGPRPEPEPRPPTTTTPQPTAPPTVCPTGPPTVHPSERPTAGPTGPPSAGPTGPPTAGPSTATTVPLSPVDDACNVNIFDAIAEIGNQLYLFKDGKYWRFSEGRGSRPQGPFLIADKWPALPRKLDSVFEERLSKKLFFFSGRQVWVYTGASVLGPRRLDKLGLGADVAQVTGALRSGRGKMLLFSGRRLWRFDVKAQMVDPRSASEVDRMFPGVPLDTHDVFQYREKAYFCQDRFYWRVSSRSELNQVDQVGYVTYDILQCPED
Chain of human MAP Kinase-Activated Protein Kinase 2 (MAPKAPK2), MAPKAPK2 (gene 9261) (P49137 whole entry, looked up): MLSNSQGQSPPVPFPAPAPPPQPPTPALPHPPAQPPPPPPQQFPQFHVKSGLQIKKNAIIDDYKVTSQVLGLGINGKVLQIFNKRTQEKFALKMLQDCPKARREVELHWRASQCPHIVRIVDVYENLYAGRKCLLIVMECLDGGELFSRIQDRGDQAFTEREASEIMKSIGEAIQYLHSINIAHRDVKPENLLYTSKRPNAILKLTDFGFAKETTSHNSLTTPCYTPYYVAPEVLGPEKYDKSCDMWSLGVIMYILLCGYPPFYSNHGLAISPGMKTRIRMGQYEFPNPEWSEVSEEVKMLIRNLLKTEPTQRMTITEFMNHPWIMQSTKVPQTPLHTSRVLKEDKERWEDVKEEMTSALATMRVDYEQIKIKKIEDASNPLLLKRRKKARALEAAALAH
Chain of human Janus Kinase 2 (Jak2), JAK2 (gene 3717) (O60674 whole entry, looked up): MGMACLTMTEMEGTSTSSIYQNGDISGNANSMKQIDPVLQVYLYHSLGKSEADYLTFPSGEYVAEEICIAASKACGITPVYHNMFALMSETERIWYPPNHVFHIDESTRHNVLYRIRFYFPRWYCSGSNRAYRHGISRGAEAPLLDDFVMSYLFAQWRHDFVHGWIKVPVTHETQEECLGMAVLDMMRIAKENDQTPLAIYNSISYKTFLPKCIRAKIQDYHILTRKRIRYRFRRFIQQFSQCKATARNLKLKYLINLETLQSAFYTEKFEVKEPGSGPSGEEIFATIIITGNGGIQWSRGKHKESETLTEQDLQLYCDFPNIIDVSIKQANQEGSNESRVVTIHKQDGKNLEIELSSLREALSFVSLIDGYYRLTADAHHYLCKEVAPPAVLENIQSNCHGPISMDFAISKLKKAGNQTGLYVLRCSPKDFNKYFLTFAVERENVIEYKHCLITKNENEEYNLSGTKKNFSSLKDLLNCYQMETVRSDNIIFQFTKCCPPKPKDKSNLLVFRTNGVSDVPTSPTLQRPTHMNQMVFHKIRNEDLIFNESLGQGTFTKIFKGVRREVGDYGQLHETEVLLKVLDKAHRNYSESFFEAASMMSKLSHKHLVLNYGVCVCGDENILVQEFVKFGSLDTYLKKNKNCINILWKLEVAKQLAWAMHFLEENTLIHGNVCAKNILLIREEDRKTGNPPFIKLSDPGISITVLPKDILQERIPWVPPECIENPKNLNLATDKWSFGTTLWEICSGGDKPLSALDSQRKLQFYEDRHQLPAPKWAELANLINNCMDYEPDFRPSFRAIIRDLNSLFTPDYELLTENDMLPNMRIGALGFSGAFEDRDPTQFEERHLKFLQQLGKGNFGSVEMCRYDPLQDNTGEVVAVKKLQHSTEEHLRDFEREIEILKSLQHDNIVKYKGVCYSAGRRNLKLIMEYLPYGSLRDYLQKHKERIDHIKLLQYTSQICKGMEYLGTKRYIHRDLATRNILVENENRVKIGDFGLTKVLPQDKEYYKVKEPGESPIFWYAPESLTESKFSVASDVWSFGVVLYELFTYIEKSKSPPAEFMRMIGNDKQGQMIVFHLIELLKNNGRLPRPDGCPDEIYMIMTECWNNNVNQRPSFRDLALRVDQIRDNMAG
Chain of human Mitogen- and Stress-activated Protein Kinase-1 (Msk1), RPS6KA5 (gene 9252) (O75582 whole entry, looked up): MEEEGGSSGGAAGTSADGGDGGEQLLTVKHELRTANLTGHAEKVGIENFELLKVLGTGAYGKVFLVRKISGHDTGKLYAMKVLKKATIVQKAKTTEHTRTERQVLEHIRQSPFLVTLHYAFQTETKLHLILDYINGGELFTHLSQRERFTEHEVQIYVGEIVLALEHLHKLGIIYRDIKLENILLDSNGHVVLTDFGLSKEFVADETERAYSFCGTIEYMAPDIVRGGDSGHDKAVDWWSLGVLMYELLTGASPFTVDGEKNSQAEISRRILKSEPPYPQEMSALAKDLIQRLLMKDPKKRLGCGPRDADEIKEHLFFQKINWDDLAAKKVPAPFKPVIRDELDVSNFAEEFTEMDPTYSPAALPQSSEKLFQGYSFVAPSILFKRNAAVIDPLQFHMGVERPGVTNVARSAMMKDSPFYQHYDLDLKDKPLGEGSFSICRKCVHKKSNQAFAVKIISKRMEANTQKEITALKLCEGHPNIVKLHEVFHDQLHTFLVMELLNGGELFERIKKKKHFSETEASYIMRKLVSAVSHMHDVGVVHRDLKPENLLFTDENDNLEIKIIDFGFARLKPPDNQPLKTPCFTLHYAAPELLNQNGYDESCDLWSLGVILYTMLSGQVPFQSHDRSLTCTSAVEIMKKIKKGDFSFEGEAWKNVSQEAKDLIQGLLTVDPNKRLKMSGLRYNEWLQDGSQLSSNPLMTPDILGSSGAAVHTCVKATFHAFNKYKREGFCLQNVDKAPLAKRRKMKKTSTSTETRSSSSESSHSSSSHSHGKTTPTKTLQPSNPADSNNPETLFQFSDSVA

For CC(C)(C)C(O)C(Oc1ccc(Cl)cc1)n1cncn1 (stereo unspecified), the outcome [1] was “inactive”, the outcome [2] was “inactive” and the outcome [3] was “inactive”. The outcome [4] was “inactive”.

With COC(=O)c1ccccc1CS(=O)(=O)NC(=O)Nc1nc(OC)cc(OC)n1 the outcome [5] was “inactive” and the outcome [1] was “inactive”.

For CCOc1nc(NC)nc(NC(=O)NS(=O)(=O)c2ccccc2C(=O)OC)n1, the AC50 [2] was 14.8 µM (active).

In the case of CC[C@H](C)[C@H]1O[C@]2(C=C[C@@H]1C)C[C@@H]1C[C@@H](C/C=C(\C)[C@@H](O[C@H]3C[C@H](OC)[C@@H](O[C@H]4C[C@H](OC)[C@@H](O)[C@H](C)O4)[C@H](C)O3)[C@@H](C)/C=C/C=C3\CO[C@@H]4[C@H](O)C(C)=C[C@@H](C(=O)O1)[C@]34O)O2 (tested in a mixture with another compound), the AC50 [1] is reported as 13.8 µM (active), the AC50 [6] is reported as 25 µM (active) and the AC50 [7] is reported as 5.22 µM (active). The AC50 [8] was 5.57 µM (active).

In the case of CCS(=O)(=O)c1cccnc1S(=O)(=O)NC(=O)Nc1nc(OC)cc(OC)n1, the outcome [8] is reported as “inactive”.

COC(=O)c1ccccc1S(=O)(=O)NC(=O)N(C)c1nc(C)nc(OC)n1 was tested, and the outcome [9] was “inactive”, the outcome [10] was “inactive” and the AC50 [11] was 9.14 µM (active). The outcome [12] was “inactive”, the AC50 [2] was 25 µM (active) and the outcome [13] was “inactive”.

COc1nn(CSP(=S)(OC)OC)c(=O)s1 was tested, and the AC50 [2] was 9.55 µM (active).

With CNC(=O)CSP(=S)(OC)OC the outcome [7] was “inactive”.

For Cc1[nH]c(=O)n(C(C)(C)C)c(=O)c1Cl, the AC50 [3] was 9.17 µM (active).

Cc1cc(C)nc(NC(=O)NS(=O)(=O)c2ccccc2C(=O)OC2COC2)n1 was tested, and the AC50 [11] was 18.6 µM (active).

In the case of CC1(C)C(C=C(Cl)Cl)C1C(=O)OC(C#N)c1ccc(F)c(Oc2ccccc2)c1 (stereo unspecified), the outcome [14] is reported as “inactive”.

CCCN(CCOc1c(Cl)cc(Cl)cc1Cl)C(=O)n1ccnc1 was tested, and the AC50 [15] was 13 µM (active), the AC50 [2] was 7.79 µM (active) and the AC50 [3] was 9.58 µM (active).

With O=C(O)C(F)(F)C(F)(F)C(F)(F)C(F)(F)C(F)(F)C(F)(F)C(F)(F)F the outcome [5] was “inactive”, the outcome [11] was “inactive” and the outcome [16] was “inactive”. The outcome [6] was “inactive”, the outcome [12] was “inactive” and the outcome [7] was “inactive”. For the same molecule, the outcome [13] was “inactive” and the AC50 [8] was 11.3 µM (active).

For O=C(Nc1ccccc1)Nc1cnns1, the outcome [6] was “inactive”.

For CCN(CC)C(=O)SCc1ccc(Cl)cc1, the outcome [8] was “inactive”.
